# Assay results as given in PubChem BioAssay (NCI).
# Compounds without any hit were thinned out: in the full panel of roughly 83,000, 20% have a hit.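 How to read the values: 0–100, growth inhibition (40 = 60% inhibited); 0, no net growth; -100 to 0, cell death (-40 = 40% of starting cells died; -100 = all dead).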 Unmarked numbers belong to inactive results. The source made the active and inactive calls. How the source made its calls: active means growth percent below 10; inactive means the rest.
# System: HL-60(TB) leukemia
# Assay: NCI-60 one-dose screen, 48 h (100 = growth as untreated, 0 = no growth, -100 = all killed)
# Details: 10 µM unless noted
row,SMILES,growth
1,Cc1ccc(S(=O)(=O)NCCNc2nc(Nc3ccc(N4CCN(C)CC4)cc3)nc3ccsc23)cc1,86.4%
2,Cc1cc(=O)oc2cc(OCCCOc3ccc(/C=C/C(=O)Nc4ccc(Cl)cc4)cc3)ccc12,86.1%
3,C#CCn1cccc1CNc1ccc(OC)cc1,-63.1% (active)
4,O=C1c2c(c3c4cccnc4[nH]c3c3ccc4ccccc4c23)C(=O)N1CCN1CCOCC1,42.2%
5,NC1=NC2(CCCC2)N(c2ccc(S(=O)(=O)Nc3nccs3)cc2)C(N)=N1,102%
6,CS(=O)(=O)Nc1ccc(-c2nn(-c3ccc(S(C)(=O)=O)cc3)cc2/C=C/C(=O)c2ccc(NC(=O)CO[N+](=O)[O-])cc2)cc1,107%
7,COc1ccc(OC)c(CCn2cncc2-c2c[nH]c3ccc(Cl)cc23)c1,7.06% (active)
8,Fc1ccc(-c2cc3nc(C(Cl)Cl)nc(-c4ccccc4)n3n2)cc1,-17.3% (active)
9,CN(C)C(=O)c1ccccc1-n1cnc2ccccc2c1=O,99.1%
10,COc1ccc(C2c3[nH]c4ccc(Cl)cc4c3CCN2c2oc(CO)nc2C#N)cc1 (stereo not given),29.4%
11,Cc1nn(-c2ccc(Cl)cc2)c(C)c1N=Nc1ccc2oc(=O)ccc2c1,93.5%
12,CN(C)CCCNc1c2ccccc2nc2c1oc1ccc(Cl)cc12,-1.29% (active)
13,O=C1[C@@H]2Cc3c([nH]c4ccccc34)[C@H](c3c(Cl)cccc3Cl)N2C(=O)CN1C1CCN(Cc2ccccc2)CC1,29.3%
14,O=C(/C=C/c1cccc(O)c1)c1ccc(O)cc1,72.3%
15,N=c1c2cc(-c3ccccc3)oc2ncn1/N=C/c1ccc(Cl)cc1,116%
16,COc1cccc2c1CN(C(=O)c1ccc(O)c(C(=O)N3Cc4ccc(OCCC[P+](c5ccccc5)(c5ccccc5)c5ccccc5)cc4C3)c1)C2,41.3%
17,CSc1nccc(-c2c(-c3ccc(F)c(OCc4ccc(F)cc4)c3)nc3sccn23)n1,78%
18,COc1ccc(C(=O)Nc2ncc(Cc3ccccc3Cl)s2)cc1,-1.93% (active)
19,CCN1C(=O)N(CC)C2SC(N/N=C/c3ccc(OC)cc3)=NC21 (stereo not given),-16.6% (active)
20,COc1ccc2[nH]cc(-c3nc(N)nnc3-c3cn(C)c4ccc(Br)cc34)c2c1,-26.6% (active)

row,SMILES,growth
1,CC1(C)NCCC[C@]2(C)[C@H]3C/C(=N\O)C4[C@@H]5C[C@@](C)(CO)CC[C@]5(C)CC[C@@]4(C)[C@]3(C)CC[C@@H]12 (stereo not given in full),68.9%
2,CCOC(=O)c1c(NC(=O)c2ccc(C(C)(C)C)cc2)sc2cc(OCCN3CCCCC3)ccc12,27.1%
3,O=C(c1ccc(O)c(C(=O)N2Cc3ccc(OCCC[P+](c4ccccc4)(c4ccccc4)c4ccccc4)cc3C2)c1)N1Cc2cccc(F)c2C1,57.8%
4,CN(C)CCN(C)c1ccc2ncc(C#Cc3cncc(C(=O)Nc4ccc(CN5CCN(C)CC5)c(C(F)(F)F)c4)c3)n2n1,36.5%
5,CCN1CCN(S(=O)(=O)c2oc(-c3ccc(Cl)cc3)nc2C#N)CC1,7.25% (active)
6,COc1ccc(-c2nc(C(Cl)Cl)nc3cc(-c4ccccc4)nn23)cc1,-7.77% (active)
7,Brc1cccc(-c2cc(-c3cnc4c(c3)OCCO4)n[nH]2)c1,21.2%
8,ClC(Cl)c1nc(-c2cccs2)n2nc(-c3ccccc3)cc2n1,0.604% (active)
9,NC(N)=Nc1ccc(Oc2cccc(NC(N)=Nc3ccc(I)cc3F)c2)cn1,39.3%
10,N/C(=N\c1nc2ccc([N+](=O)[O-])cc2s1)C(Cl)(Cl)Cl,20.7%
11,O=S(=O)(Nc1cc(Cl)cc(Cl)c1)c1ccc(-c2cnc(C3CC3)o2)cc1,8.29% (active)
12,O=C1[C@H]2Cc3c([nH]c4ccccc34)[C@@H](c3ccc(Cl)cc3)N2C(=O)CN1C1CCN(Cc2c(Cl)cccc2Cl)CC1,108%
13,O=C(COc1ccc(/C=C2\C(=O)Nc3ccc(F)cc32)cc1)Nc1ccccc1,95.9%
14,O=S(=O)(Nc1ccc(-c2nc(-c3cccc(O)c3)c(-c3ccnc(Br)c3)[nH]2)cc1)c1ccccc1,-9.12% (active)
15,Cc1ccc2c(n1)C(=O)C(Cl)=C(Nc1ccc(C(F)(F)F)cc1)C2=O,35.8%
16,Cc1ccc(NC2=C(Cl)C(=O)c3nc(C)ccc3C2=O)c(C)c1,-14.8% (active)
17,CCOC(=O)c1cccnc1Nc1ccc(NC(=O)Nc2ccc(Cl)c(C(F)(F)F)c2)cc1,29.4%
18,O=C(c1ccc(O)cc1)[C@@H]1[C@@H]2CCCN2[C@@]2(C(=O)N(C(=O)c3ccc(F)cc3)c3ccccc32)[C@H]1c1ccc(F)cc1,78.6%
19,COc1cc(/C=C2\SC(=O)NC2=O)ccc1OCC(=O)Nc1ccc(C(=O)/C=C/c2cc3ccccc3nc2Cl)cc1,93.7%
20,Cc1ccc(/C=N/Nc2nc(Nc3ccccc3)nc(Nc3ccc(S(N)(=O)=O)cc3)n2)cc1,75.2%
